Test systems include T-47D breast; BT-549 breast; MDA-MB-435 melanoma; SW-620 colon; HCT-116 colon; HCC-2998 colon; KM12 colon; MCF7 breast.
Test in all cases: NCI-60 one-dose screen, 48 h (100 = growth as untreated, 0 = no growth, -100 = all killed)
Common to all, as to settings: 10 µM unless noted

The panel holds about 83,000 compounds, 20% with a hit somewhere; the sample as a whole holds those more often.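 How to read the values: 0–100, growth inhibition (40 = 60% inhibited); 0, no net growth; -100 to 0, cell death (-40 = 40% of starting cells died; -100 = all dead).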 Values without a mark were called inactive. Activity calls are given as the source filed them. Rule for the calls: active = growth percent below 10; inactive = the rest.

Take `COc1cc(N2C(=O)[C@H](c3ccccc3)C2c2ccc(SC)cc2)cc(OC)c1OC` (some centres not stated): the growth with T-47D breast was 61.9%; in the test on BT-549 breast it was -6.28% (active); in the test on MDA-MB-435 melanoma it was -23.7% (active); in the test on SW-620 colon, 25.2%; in the test with HCT-116 colon it was 0.933% (active); in the test on HCC-2998 colon it was 12.6%. The growth in the test on KM12 colon is 10.2%.

`O=C(NCc1ccc2c(c1)OCO2)NCC1CCCC(CNC(=O)NCc2ccc3c(c2)OCO3)C1` (configuration not stated): the growth was 86.7% in the test with T-47D breast; 96.3% with BT-549 breast; 95.9% in the test with MDA-MB-435 melanoma; 98% in the test on SW-620 colon; 101% in the test with HCT-116 colon; 102% in the test on HCC-2998 colon. In addition, the growth in the test on KM12 colon is 105%.

As for `COc1ccc(-c2cc(-c3cc(OC)c(OC)c(OC)c3)c(C#N)c(=O)n2CCCCCC(=O)NO)cc1`, the growth in the test with T-47D breast was 71.7%; in the test on BT-549 breast, 99.5%; in the test with MDA-MB-435 melanoma, 98.2%; in the test with SW-620 colon, 101%; in the test on HCT-116 colon, 88%; in the test with HCC-2998 colon, 110%. The growth with KM12 colon is 93.4%.

`O=C(c1ccc(Cl)cc1Cl)N1c2ccccc2Sc2ccccc21`: the growth with T-47D breast was 67.3%; with BT-549 breast it was 54.6%; in the test with MDA-MB-435 melanoma it was 47.9%; in the test with SW-620 colon, 38.3%; with HCT-116 colon it was 22.8%; in the test with HCC-2998 colon it was 64.6%. Besides, the growth in the test with KM12 colon was 49.8%.

Consider `CC1(C)CC[C@]2(C(=O)O)CC[C@]3(C)C(=CC[C@@H]4[C@@]5(C)C[C@@H](Cc6cn([C@@H]7O[C@H](CO)[C@@H](O)[C@H](O)[C@H]7O)nn6)[C@H](O)C(C)(C)[C@@H]5CC[C@]43C)[C@@H]2C1`, for which the growth in the test with T-47D breast was 94.2%; with BT-549 breast, 101%; in the test with MDA-MB-435 melanoma it was 104%; in the test on SW-620 colon, 102%; in the test with HCT-116 colon, 96.4%; in the test with HCC-2998 colon, 104%. The growth in the test with KM12 colon is 104%.

Take `CCOC(=O)c1c(-c2ccccc2)n2c(=O)cc(C)c3c(O)c(O)cc1c32`: the growth in the test with T-47D breast was 55%; in the test with BT-549 breast it was 89.8%; in the test with MDA-MB-435 melanoma it was 79.7%; in the test with SW-620 colon, 55.4%; in the test with HCT-116 colon, 24.5%; in the test with HCC-2998 colon, 61.3%.

In the case of `NS(=O)(=O)c1ccc(N/C=C/C(=O)c2cc3ccccc3oc2=O)cc1`, the growth in the test on T-47D breast was 89.1%; in the test on BT-549 breast, 95.5%; in the test on MDA-MB-435 melanoma, 100%; in the test with SW-620 colon it was 95.5%; in the test with HCT-116 colon, 97.1%; in the test on HCC-2998 colon, 109%. For the same molecule, in the test with KM12 colon, the growth is 98.2%.

Take `COC(=O)c1c2c(n3ccc(C)cc13)C(=O)c1ccccc1C2=O`: the growth was 82% in the test on T-47D breast; 69.7% in the test on BT-549 breast; 93.4% in the test with MDA-MB-435 melanoma; 54.3% in the test on SW-620 colon; 41.6% with HCT-116 colon; 94.6% in the test on HCC-2998 colon. Also, the growth with KM12 colon is 59.4%.

Take `O=C(CN1C(=O)NC2NC(=O)NC21)N/N=C/c1ccc(Cl)cc1Cl` (configuration not stated): the growth in the test on T-47D breast is 110%; in the test on BT-549 breast, 98.9%; in the test on MDA-MB-435 melanoma, 102%; in the test with SW-620 colon, 104%; in the test with MCF7 breast, 98%; with HCT-116 colon, 101%. For the same molecule, the figures for the growth with HCC-2998 colon and with KM12 colon were 110% and 105%, respectively.

For the molecule `COc1cc(C#Cc2ccc(=O)oc2C#Cc2ccccc2)cc(OC)c1OC`, the growth in the test with T-47D breast was 27.6%; with BT-549 breast, 57.6%; in the test with MDA-MB-435 melanoma, 96%; in the test with SW-620 colon, 8.07% (active); with HCT-116 colon it was -32.2% (active); in the test with HCC-2998 colon it was 29.1%. In the test with KM12 colon, the growth was 82.7%.

Turning to `Cn1cc(-c2nonc2-c2c[nH]c3ccc(F)cc23)c2cc(Br)ccc21`, the growth in the test with T-47D breast was 14.8%; with BT-549 breast, 65.9%; in the test with MDA-MB-435 melanoma, 51%; in the test on SW-620 colon it was 64.5%; in the test with HCT-116 colon it was 35.1%; in the test with HCC-2998 colon, 40.1%. The growth with KM12 colon was 29.4%.

Regarding `COc1ccc(/C=C/C(=O)c2ccc(NC(=O)CSc3nnc(-c4cc(-c5ccccc5)nc5ccccc45)n3-c3ccccc3)cc2)cc1`, the growth with T-47D breast is 80.3%; in the test on BT-549 breast it was 96.3%; in the test on MDA-MB-435 melanoma, 97.9%; in the test on SW-620 colon, 96.6%; with HCT-116 colon, 98.7%; with HCC-2998 colon, 107%. The growth in the test with KM12 colon is 89.5%.

In the case of `CC(C)(C)C(=O)/C=C/c1ccc([N+](=O)[O-])cc1`, the growth with T-47D breast is 65.8%; with BT-549 breast it was 78.5%; in the test with MDA-MB-435 melanoma it was 47.1%; in the test on SW-620 colon, 20%; in the test with HCT-116 colon it was 42.2%; in the test on HCC-2998 colon, 119%. Besides, in the test with KM12 colon, the growth was 31.9%.

For `c1ccc(CCc2ccccc2-c2cc(-c3ccccc3)on2)cc1`, the growth with T-47D breast was 55.4%; in the test on BT-549 breast it was 102%; with MDA-MB-435 melanoma, 105%; with SW-620 colon it was 91%; with HCT-116 colon it was 59.8%; in the test with HCC-2998 colon, 90.4%. Moreover, the growth with KM12 colon is 87.5%.

As to `C=CCN=C(N)SCCCCCCSC(N)=NCC=C`, the growth in the test with T-47D breast was 55.9%; in the test on BT-549 breast, 84.9%; in the test with MDA-MB-435 melanoma it was 99.3%; in the test with SW-620 colon it was 94.7%; in the test with HCT-116 colon it was 75.5%; in the test with HCC-2998 colon, 93.1%. Moreover, the growth with KM12 colon is 97.5%.

`CCCCn1sc(=O)n(Cc2ccc(CNC(=O)OCc3ccc4c(Br)cc(Br)c(O)c4n3)cc2)c1=O`: the growth in the test on T-47D breast is 69.9%; in the test on BT-549 breast it was -16.2% (active); in the test on MDA-MB-435 melanoma, -35.4% (active); in the test with SW-620 colon, 24.5%; in the test with HCT-116 colon it was 7.95% (active); with HCC-2998 colon, 24.8%. Further, the growth in the test on KM12 colon was 2.42% (active).

Turning to `N#Cc1nc(-c2ccc(F)cc2)oc1S(=O)(=O)N1CCN(c2ccc(F)cc2)CC1`, the growth in the test on T-47D breast was 85.8%; in the test on BT-549 breast, 103%; in the test on MDA-MB-435 melanoma it was 86.8%; in the test with SW-620 colon, 19%; in the test on HCT-116 colon, 46.7%; with HCC-2998 colon, 109%. For the same molecule, the growth in the test on KM12 colon was 102%.

`Cc1ccc(C)n1/C=C/n1c(C)ccc1C`: the growth was 90.5% in the test on T-47D breast; 91% in the test on BT-549 breast; 91.9% in the test with MDA-MB-435 melanoma; 110% in the test on SW-620 colon; 104% in the test on HCT-116 colon; 95% with HCC-2998 colon. Besides, the growth in the test with KM12 colon was 109%.

With `C[C@@H]1O[C@@H](O[C@@H]2C[C@H](c3ccc4c(c3O)C(=O)C3=C(C4=O)[C@@]4(O)C(=O)C[C@](C)(O)C[C@@]4(O)C=C3)O[C@H](C)[C@H]2O)C[C@H](O)[C@@H]1O`, the growth was 93.8% in the test with T-47D breast; 100% with BT-549 breast; 103% with MDA-MB-435 melanoma; 95% with SW-620 colon; 98.9% in the test on HCT-116 colon; 102% in the test on HCC-2998 colon. The growth with KM12 colon was 99.7%.

For `Cn1ccnc1C(=O)/C=C/c1ccc(C(=O)Nc2ccc(F)cc2)cc1`, the growth is 23.4% in the test on T-47D breast; -14.9% (active) in the test on BT-549 breast; 18.3% in the test with MDA-MB-435 melanoma; 4.13% (active) in the test on SW-620 colon; -81.5% (active) in the test with HCT-116 colon; -0.654% (active) in the test on HCC-2998 colon. For the same molecule, the growth with KM12 colon was 3.4% (active).

On to `CN(C)c1ccc(/C=C/C(=O)c2ccccc2)cc1`, for which the growth is 68.5% in the test on T-47D breast; 81.3% with BT-549 breast; 28.6% in the test on MDA-MB-435 melanoma; 63.5% in the test with SW-620 colon; 67.5% in the test on HCT-116 colon; 97.5% in the test with HCC-2998 colon. Besides, in the test with KM12 colon, the growth was 51.4%.

For `C=C(C)[C@@H]1CC[C@]2(CO)CC[C@]3(C)[C@H](CC[C@@H]4[C@@]5(C)CCC(NCCc6ccc(O)cc6)C(C)(C)[C@@H]5CC[C@]43C)[C@@H]12` (some centres not stated), the growth is -66.3% (active) in the test on T-47D breast; 33.9% in the test on BT-549 breast; -92.4% (active) with MDA-MB-435 melanoma; -80% (active) in the test with SW-620 colon; -89.9% (active) in the test on HCT-116 colon; -90.1% (active) in the test with HCC-2998 colon. Also, in the test on KM12 colon, the growth is -84% (active).

In the case of `CCCCCCCCNc1cc2c3c(c1)CCCN3CCC2`, the growth is 13.4% with T-47D breast; 20% in the test with BT-549 breast; 9.1% (active) in the test on MDA-MB-435 melanoma; 9.22% (active) with SW-620 colon; 5.39% (active) in the test on HCT-116 colon; 11.8% in the test on HCC-2998 colon. The growth with KM12 colon is 5.45% (active).

Take `COc1ccc2cc(Cn3cc[n+](Cc4ccc5ccccc5c4)c3)ccc2c1`: the growth in the test with T-47D breast is -4.51% (active); in the test on BT-549 breast it was 11.8%; in the test with SW-620 colon, 44.4%; in the test with MCF7 breast, 40.9%; in the test with HCT-116 colon, 33.7%; in the test on HCC-2998 colon, 26.7%. Further, in the test with KM12 colon, the growth was -23.2% (active).

Turning to `O=C(Nc1cccc(NC(=O)C2CCCCC2)c1)c1ccccn1`, the growth was 95.7% with T-47D breast; 102% in the test on BT-549 breast; 115% in the test with SW-620 colon; 86.4% in the test on MCF7 breast; 93.6% in the test on HCT-116 colon; 87.4% in the test on HCC-2998 colon. Also, the growth in the test with KM12 colon is 98.6%.

Consider `Cn1c(=O)c2c(nc(NC3=NS(=O)(=O)c4ccccc43)n2Cc2ccccc2)n(C)c1=O`, for which the growth in the test on T-47D breast was 115%; with BT-549 breast, 106%; with SW-620 colon it was 102%; in the test on MCF7 breast it was 88.7%; in the test with HCT-116 colon it was 103%; in the test with HCC-2998 colon, 107%. Further, in the test on KM12 colon, the growth was 99.9%.

Source of the values: PubChem BioAssay (NCI).
